Bioassay records: PubChem BioAssay, National Center for Advancing Translational Sciences (NCATS)
Gal4-VP16 FLuc: counter-screen for ROR gamma inhibitors: Gal4-VP16 reporter; Potency, µM (titrated, usually from 53.6 µM), for inactives: at the highest dose activity, negative = inhibition, actives largely listed as inhibitors; 310,000 tested, 3.5% active; AID 2546; Drosophila S2 Gal4-VP16 UAS-luciferase, luminescence, 20 h;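 also: Gal4-VP16 expression switched on by copper sulfate through the metallothionein promoter; % is scaled to controls: 0 for no effect and ±100 for the full control effect; nearly all actives have a fitted effect of over 50% in size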
ClpP mod: qHTS Assay for Activators of ClpP; Potency, µM (series often up to 57.5 µM), inactives show top-dose activity change, negative = active; AID 651965, 2013; 340,000 tested, 1.9% active; ATP-dependent Clp protease proteolytic subunit (Bacillus subtilis (strain 168)), P80244; purified B. subtilis ClpP, FRET peptide cleavage, 20 min; active = well fitted falling curve with a large enough effect; inconclusive = small, poorly fitted or top-dose-only effect; inactive = no such curve, though single readings can be large or run the other way; also: the source files actives as falling curves though it sought activators and does not explain the sign; nearly all actives have a fitted effect of over 65% in size
Target sequence (P80244 whole entry, looked up): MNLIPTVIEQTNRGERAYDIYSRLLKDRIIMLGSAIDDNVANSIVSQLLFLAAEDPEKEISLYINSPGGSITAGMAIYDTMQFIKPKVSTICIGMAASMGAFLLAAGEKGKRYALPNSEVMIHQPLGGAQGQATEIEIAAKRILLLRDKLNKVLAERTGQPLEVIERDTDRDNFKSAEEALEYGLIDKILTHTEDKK
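ClpP 10 microg/mL final, pH 8 Tris/KCl buffer with BSA, glycerol, Tween-20; compound pinned in; FRET-FV substrate; RT 20 min; Ex320/Em430; ΔFRET vs ADEP 5.8 microM, DMSO, no enzyme.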
RORgamma inh: inhibitors of mouse ROR gamma transcriptional activity; 310,000 tested, 5.4% active; Drosophila S2 Gal4-RORgamma UAS-luciferase reporter, 20 h; Potency, µM (doses to about 53.6 µM), for the others: at the highest dose activity change, negative = inhibition, usual class: inhibitors; also: % is scaled to controls: 0 for no effect and ±100 for the full control effect; nearly all actives have a fitted effect of over 60% in size
Target sequence (P51450 whole entry, looked up, the tested form may be a part): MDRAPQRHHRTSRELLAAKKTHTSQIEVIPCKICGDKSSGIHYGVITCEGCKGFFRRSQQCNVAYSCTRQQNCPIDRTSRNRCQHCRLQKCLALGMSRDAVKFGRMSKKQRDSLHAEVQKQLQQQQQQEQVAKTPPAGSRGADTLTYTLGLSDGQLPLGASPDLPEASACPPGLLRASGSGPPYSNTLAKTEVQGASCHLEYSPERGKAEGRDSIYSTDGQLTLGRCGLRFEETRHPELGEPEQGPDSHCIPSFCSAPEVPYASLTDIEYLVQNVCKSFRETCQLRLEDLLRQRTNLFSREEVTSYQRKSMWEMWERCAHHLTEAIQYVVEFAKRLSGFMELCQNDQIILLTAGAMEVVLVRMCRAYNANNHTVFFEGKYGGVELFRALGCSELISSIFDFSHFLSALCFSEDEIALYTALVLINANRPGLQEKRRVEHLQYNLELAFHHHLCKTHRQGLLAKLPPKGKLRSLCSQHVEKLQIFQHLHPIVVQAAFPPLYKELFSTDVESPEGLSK
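Schneider cells (Drosophila), stable Gal4 DBD–ROR gamma + UAS-luc; 1 hr cmpd preincubation; Cu2+ induction 700 uM final; 20 hr ambient; luminescence.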
Sfp PPTase inh: blocks B. subtilis Sfp PPTase activity; Biochemical Sfp PPTase activity, qHTS; Potency, µM, for the others: largest response in the series, negative = inhibition, actives largely listed as inhibitors; 310,000 tested, 3.5% active;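 also: the enzyme is Sfp with the accession as filed and its product quenches rhodamine fluorescence; 0% = enzyme reaction without inhibitor and -100% = no enzyme wells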
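Step 1, compound plus 15 nM Sfp-PPTase, 15 min, room temperature. Step 2, add rhodamine-CoA (5 uM) and BHQ-2-YbbR (12.5 uM). Step 3, read 525/598 nm fluorescence at 0 and 30 min.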
Epigenetic reg: epigenetic control regulation, reporter derepression; 280,000 tested, 0.2% active; Potency, µM (series often up to 53.9 µM), inactives show at the top dose GFP activation, hits mostly activators; murine LDR cells, GFP reporter derepression, 30 h; also: % of control where 0% means no effect; nearly all actives have a fitted effect of over 60% in size
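Readout is the number of GFP-expressing murine LDR cells, counted by cytometry following washing. Cells were treated with compound for 30 h at 37 C; the stably integrated CMV-GFP locus is normally silent.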
PINK1 expr mod: modulators of PINK1 expression. 410,000 tested, 0.2% active. AID 624263. Potency, µM (titrated, usually from 76.6 µM), without a hit: top-dose activation (PINK1 increase), hits mostly activators. PINK1 immunofluorescence, high-content cytometry, 24 h; active = well fitted activation curve with a large enough effect; inconclusive = small, poorly fitted or top-dose-only effect; cell line not stated here; also: % of control where 0% means no effect; nearly all actives have a fitted effect of over 65% in size
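PINK1 protein, normally rapidly degraded, was detected by immunofluorescence after 24 hour compound treatment of a stable cell line. Titration data (5 concentrations) came from laser-scanning cytometry, with CCCP-treated wells as controls.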
An asterisk follows results filed as active; [ ] = dose if it differs, or a comment. An excerpt weighted towards active compounds, which were near 8.1% of everything screened. Unless noted, calls follow the shape of the dose curve; as a rule, active = well fitted curve in the direction sought with a large enough effect; inconclusive = small, poorly fitted or top-dose-only effect, or another doubt; inactive = no such curve, though single readings can be large; an effect the other way counts as inactive or inconclusive. Potency is read from the fitted curve at half-maximal effect.

`Oc1ccccc1-c1n[nH]c(=S)n1Cc1ccccc1` gave Gal4-VP16 FLuc -27.7%, ClpP mod 0.4%, RORgamma inh 11.2µM*, Sfp PPTase inh 9.5% and PINK1 expr mod -1.1%.
For O=C(CNC(=S)NC(=O)c1ccc(F)cc1)c1ccccc1 the results were Gal4-VP16 FLuc -17.3%, ClpP mod -7.5%, RORgamma inh 11.2µM*, Sfp PPTase inh -1.8%, Epigenetic reg 1.3% and PINK1 expr mod 4.0%.
For COc1ccc(OC)c(/C(O)=C/C(=O)C(=O)Nc2cc(C)ccc2OC)c1 the results were Gal4-VP16 FLuc 11.2µM*, ClpP mod 2.4%, RORgamma inh 3.55µM*, Sfp PPTase inh -0.5%, Epigenetic reg -1.0% and PINK1 expr mod 1.4%.
For Cc1ccccc1NC(=S)N(CCCN1CCOCC1)Cc1cccnc1 the results were Gal4-VP16 FLuc 1.4%, RORgamma inh -13.4%, Sfp PPTase inh 1.6%, Epigenetic reg -0.2% and PINK1 expr mod -1.3%.
CC1=C(C#N)C(=O)N(C2CCS(=O)(=O)C2)C(=O)/C1=C\c1ccc(C)o1 (stereo not drawn) was read as Gal4-VP16 FLuc -2.3%, RORgamma inh 7.3%, Sfp PPTase inh 12.6µM* and Epigenetic reg 0.4%.
For O=[N+]([O-])c1ccc(O)c2cccnc12 the results were Gal4-VP16 FLuc -22.4%, RORgamma inh inconclusive, Sfp PPTase inh -2.9%, Epigenetic reg 2.6% and PINK1 expr mod 8.4%.
For COC(=O)NC(=S)Nc1ccc(Oc2ccc(Cl)cc2Cl)c(Cl)c1 the results were Gal4-VP16 FLuc inconclusive, ClpP mod -1.8%, RORgamma inh 2.24µM*, Sfp PPTase inh 0.9%, Epigenetic reg -0.1% and PINK1 expr mod 12.9%.
`O=C(Nc1ccccc1)c1cccc(S(=O)(=O)Nc2cccc(F)c2)c1` gave ClpP mod -0.6%, Epigenetic reg -0.1% and PINK1 expr mod 3.5%.
Screening O=C(N/N=C/c1cc([N+](=O)[O-])ccc1O)c1cccc(N2CCCC2=O)c1 returned Gal4-VP16 FLuc 3.16µM*, ClpP mod 1.6%, RORgamma inh 2.24µM*, Sfp PPTase inh 11.2% and PINK1 expr mod 1.1%.
For CC(C)(C)c1ccc(-c2nc(C#N)c(NCc3cccnc3)o2)cc1 the results were Gal4-VP16 FLuc -7.7%, ClpP mod 31.6µM*, RORgamma inh inconclusive, Sfp PPTase inh -4.9%, Epigenetic reg -1.8% and PINK1 expr mod 0.5%.
CCOC(=O)C1CCCN(S(=O)(=O)c2ccc3c(c2)CCN3C(=O)CC)C1 (stereo not drawn) was read as ClpP mod 0.3%, Epigenetic reg 2.8% and PINK1 expr mod 1.5%.
COc1cccc(-c2cncnc2NC2CCNCC2)c1 was read as Gal4-VP16 FLuc 6.7%, RORgamma inh 10.6%, Sfp PPTase inh 16.5% and PINK1 expr mod -0.4%.
CC(C)C[C@@H](NC(=O)[C@H](Cc1ccccc1)NC(=O)c1cnccn1)B(O)O was read as Gal4-VP16 FLuc inconclusive, RORgamma inh 0.0079µM* and Sfp PPTase inh 6.6%.
`COc1cccc(-n2c(-c3ccc(Cl)cc3)cc3c2CC(C)(C)CC3=O)c1` gave ClpP mod -28.9%, Epigenetic reg 0.0% and PINK1 expr mod 1.4%.
Screening COc1ccc(N2C(=O)/C(=C/c3ccc([N+](=O)[O-])cc3)N=C2C)c(OC)c1 returned Gal4-VP16 FLuc 7.94µM*, RORgamma inh inconclusive, Sfp PPTase inh 1.1%, Epigenetic reg -0.7% and PINK1 expr mod 2.2%.
`CC(C)c1nc(C(=O)N2CCOc3ccc(CN4CCN(c5ccccn5)CC4)cc3C2)cs1` gave PINK1 expr mod -0.9%.
For Cc1cccc(NC(=S)N2CCCC2)c1 the results were Gal4-VP16 FLuc -1.3%, ClpP mod 0.5%, RORgamma inh -19.8%, Sfp PPTase inh -5.2% and PINK1 expr mod 0.5%.
COc1ccc(Cc2n[nH]c(=S)n2C)cc1Br was read as Gal4-VP16 FLuc -7.4%, RORgamma inh 38.1%, Sfp PPTase inh inconclusive, Epigenetic reg -1.1% and PINK1 expr mod -0.6%.
Screening CSc1cccc(NC(=S)N(Cc2ccc(C)cc2)Cc2cccnc2)c1 returned Gal4-VP16 FLuc inconclusive, RORgamma inh 5.01µM*, Sfp PPTase inh 4.5%, Epigenetic reg 0.0% and PINK1 expr mod 2.3%.
For Cn1ccnc1-c1nc2ccccc2[nH]c1=O the results were Gal4-VP16 FLuc 3.55µM*, ClpP mod -17.8%, RORgamma inh 3.55µM*, Sfp PPTase inh 8.9% and Epigenetic reg 2.0%.
O=C(CCN1C(=O)C2C3C=CC(C3)C2C1=O)NCc1cccnc1 (stereo not drawn) was read as Gal4-VP16 FLuc -3.0%, ClpP mod 12.6µM*, RORgamma inh 0.3%, Sfp PPTase inh 12.7%, Epigenetic reg 0.0% and PINK1 expr mod 0.1%.
Screening O=C(NNC1=C(C(=O)C(F)(F)F)CCC1)c1ccc(Cl)cc1 returned Gal4-VP16 FLuc inconclusive, ClpP mod 1.3%, RORgamma inh 11.2µM*, Sfp PPTase inh 19.8%, Epigenetic reg -0.9% and PINK1 expr mod 11.3%[38.3 µM].
For CCCCC(=O)Nc1cccc(NC(=S)NC(=O)C(C)C)c1 the results were Gal4-VP16 FLuc 22.3%, ClpP mod 1.6%, RORgamma inh 0.0%, Sfp PPTase inh inconclusive, Epigenetic reg -1.0% and PINK1 expr mod -0.6%.
C/C(=C\C[Si](C)(C)C)CCC=O was read as Gal4-VP16 FLuc -13.0%, RORgamma inh 12.0%, Sfp PPTase inh 63.1µM* and Epigenetic reg -2.7%.
For COc1ccc(S(=O)(=O)N(Cc2ccccc2)Cc2nc3ccccc3c(=O)[nH]2)cc1 the results were Gal4-VP16 FLuc 11.2µM*, ClpP mod -2.7%, RORgamma inh 12.6µM*, Sfp PPTase inh 4.0%, Epigenetic reg -0.4% and PINK1 expr mod -3.3%.
`COc1cc2c(cc1NC(=O)COC(=O)CNC(=O)c1ccccc1)oc1ccccc12` gave Gal4-VP16 FLuc 6.31µM*, ClpP mod 1.2%, RORgamma inh 11.2µM*, Sfp PPTase inh inconclusive, Epigenetic reg -0.2% and PINK1 expr mod -1.3%.
O=C(CCN1C(=O)/C(=C/c2ccccc2Cl)SC1=S)N1CCOCC1 was read as Gal4-VP16 FLuc inconclusive, ClpP mod 1.4%, RORgamma inh 7.08µM*, Sfp PPTase inh 9.2% and PINK1 expr mod -0.1%.
